# Assay results as given in PubChem BioAssay (NCI).
# About 79,000 compounds went through this panel and 15% of them were active in at least one assay; those are over-represented in the sample as a whole. A number with no mark means an inactive call. Calls of active or inactive are those of the source. Rule as the data show it: active = growth inhibition above about 70%; inactive = the rest.
# What was measured:
# [1] = NCI Yeast Anticancer Drug Screen. Data for the rad50 strain (AID 155);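 also: 0% = growth of vehicle-only cultures of the same strain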; details: S. cerevisiae rad50 strain growth inhibition; at 50.0 µM; active compounds read high
# Procedure, shortened: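 Compounds were tested on a yeast strain with an engineered DNA damage repair alteration; the reported value is growth inhibition normalised to vehicle treatment.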
# [2] = NCI Yeast Anticancer Drug Screen. Data for the mec2-1 strain (AID 157); details: S. cerevisiae mec2-1 strain, at 50.0 µM, active compounds read high
# Procedure, shortened: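 Readout is yeast growth inhibition, normalised to vehicle-treated controls, in the mec2-1 strain exposed to compound.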
# [3] = NCI Yeast Anticancer Drug Screen. Data for the sgs1 mgt1 strain (AID 161);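 also: 0% = growth of cultures given vehicle only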; details: S. cerevisiae sgs1 mgt1 strain, at 50.0 µM, active compounds read high
# Procedure, shortened: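 This yeast growth screen uses a strain with defined DNA-repair lesions; compound-treated growth is compared with vehicle-treated growth.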
# [4] = NCI Yeast Anticancer Drug Screen. Data for the cln2 rad14 strain (AID 165);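 also: 0% = growth equal to vehicle treated cultures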; details: S. cerevisiae cln2 rad14 strain, at 50.0 µM, active compounds read high
# Procedure, shortened: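 Relative to vehicle controls, growth inhibition of compound-treated cln2 rad14 yeast was recorded.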
# [5] = NCI Yeast Anticancer Drug Screen. Data for the bub3 strain (AID 167); details: S. cerevisiae bub3 mutant strain, at 50.0 µM, active compounds read high
# Procedure, shortened: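 Growth of a checkpoint-deficient yeast mutant is measured after compound exposure. Values represent inhibition relative to vehicle.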
# [6] = NCI Yeast Anticancer Drug Screen. Data for the mlh1 rad18 strain (AID 175); details: S. cerevisiae mlh1 rad18 strain growth inhibition; at 50.0 µM; active compounds read high
# Procedure, shortened: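 Test agents were incubated with a yeast strain of defined genotype (DNA damage repair defect). Inhibition of growth was derived by comparison with vehicle-exposed cultures.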
SMILES,growth inhibition [1],growth inhibition [2],growth inhibition [3],growth inhibition [4],growth inhibition [5],growth inhibition [6]
O=c1oc2ccc([N+](=O)[O-])cc2cc1-c1csc(-c2ccccc2)n1,3%,-9.35%,-7.05%,7.45%,-26.3%,-48.8%
O=[N+]([O-])c1ccc(-n2cccc2)cc1,-0.55%,20%,-0.55%,44.4%,-0.75%,-7.2%
CC(=O)c1cc(Cl)ccc1Cl,23.9%,-6.2%,-0.8%,33%,-3.05%,26.1%
CC1(C)CO/C(=C/C(=O)c2ccccc2)N1C(=O)c1ccccc1,-4.6%,11.7%,-6.15%,1.55%,4%,-0.45%
O=C(/C(=C(/[O-])C(F)(F)F)[n+]1ccc2ccccc2c1)C(F)(F)F,-16.4%,-2.4%,-5.3%,-40.1%,-28.6%,-0.4%
CN1CCC(OC(=O)C(O)C2CCCCC2)CC1 (configuration not stated),23.5%,23%,13.8%,31.2%,19.9%,41.8%
CS(=O)(=O)OCC(CCl)(CCl)CCl,-4.5%,0.55%,0.15%,3.2%,-3.45%,-0.8%
COC(=O)c1nc2c(N)nc(-c3ccccc3)nc2nc1N,8.9%,-7.4%,23.1%,11.3%,-16.6%,-1.95%
CCCCCCCCCSCCOC(=S)N(C)C,13.7%,14.7%,79.2% (active),2.7%,21.8%,34.6%
CC(=O)c1cc([N+](=O)[O-])c[nH]1,9.05%,1.45%,1.1%,-19.1%,9.25%,0.5%
CC(=O)OC1CC(=O)OC(C)(C)C2CC(=O)C3(C)C(CCC4(C)C(c5ccoc5)OC(=O)C5OC543)C12C (configuration not stated),20.5%,-18.3%,11.1%,2.85%,-6.55%,21.1%
COc1cc(/C=C/c2ccnnc2)cc(OC)c1OC,-9.2%,15.3%,16.8%,-0.35%,15.3%,-34.6%
COC(=O)C1Cc2ccccc2C1=O (configuration not stated),-1.75%,-13.2%,-14.8%,-40.5%,-11.8%,-6.45%
CNNC(=NS(=O)(=O)c1cc(C#N)c(NNC)cc1S)NNC,6.05%,-3.95%,-11.3%,-36.5%,-8.45%,12.3%
C#CCNC(=O)CCC(N)C(=O)O (configuration not stated),-0.1%,-15.2%,-14.8%,3.05%,-11.8%,2.65%
COc1cc(C=Nc2ccc3c(c2)OCO3)ccc1OC(=O)c1ccccc1,5.3%,7.6%,8.35%,8.25%,12.9%,-5.5%
Cc1ccc(C2=Nc3ccccc3SC(c3cccc([N+](=O)[O-])c3)C2)cc1 (configuration not stated),11.2%,-12.6%,11.8%,-9.25%,-6.2%,-1.8%
Cc1nc2ccccc2c(=O)n1C(C)(C)CCl,10.1%,30.6%,11.1%,-14.7%,30.3%,19.9%
Cc1ccc2occ(-c3nnc(NC(=O)c4ccccc4)s3)c(=O)c2c1,-36.2%,-9.75%,-11.7%,-26.6%,-7.35%,-23.2%
C=CCCCCCCCC(O)C1C[C@H](O)C(CCCCC)O1 (some centres not stated),-0.8%,-16.9%,9.25%,1.15%,-17.2%,-5%
Cc1cccc(-c2nnc3s/c(=C\c4ccc5c(c4)OCO5)c(=O)n23)c1,-20.1%,-12.2%,-1.45%,11.7%,4.35%,0.65%

SMILES,growth inhibition [1],growth inhibition [2],growth inhibition [3],growth inhibition [4],growth inhibition [5],growth inhibition [6]
Oc1ccc(-c2cc(-c3cc(-c4ccc(O)cc4)no3)on2)cc1,-1.95%,-3.5%,-10.8%,-11.7%,-32.3%,-7.1%
N#CCOS(=O)(=O)O,-0.6%,0.45%,-1.4%,-6.7%,-3.25%,-1%
CC(=O)NC(CCCCNC(=O)OC(C)(C)C)C(=O)O (configuration not stated),-31.9%,-42.2%,-23.2%,7.45%,-2.85%,-39.1%
C=CCNC(=S)Nc1cc(Cl)ccc1OC,6.15%,8.45%,-2.45%,-5.45%,1.2%,7.1%
CC(=O)Nc1ccc(F)c(F)c1,17.8%,-16.7%,3.2%,-3.95%,-3.35%,30.8%
COc1cccc2c1OC(=O)NC2O (configuration not stated),-8.35%,-4.3%,-17.9%,-13.5%,-20.4%,4.3%
c1ccc(C2=C([P+](c3ccccc3)(c3ccccc3)c3ccccc3)CCO2)cc1,99% (active),99.1% (active),98.7% (active),98.2% (active),98.3% (active),98.8% (active)
CC1(C)OC(=O)N=C1c1ccc(F)cc1,-9.3%,7.7%,-1.25%,2%,-1.65%,17.4%
CCOC(=O)c1c(N)n(-c2ccccc2)c(=O)n(-c2ccccc2)c1=O,-8.85%,-5.3%,-30.9%,19.4%,-31.8%,-34%
COC(=O)C1CCC(C)(C(N)=O)C1(C)C (configuration not stated),16%,3%,-10.9%,-37.8%,5.25%,9.7%
CC(C)n1ncc2c(N)ncnc21,4.2%,-2.2%,-6.8%,-26.8%,21.4%,-3.8%
CCCCCCc1cc(-c2cc(CCCCCC)nc(N)n2)nc(N)n1,-4.25%,7.05%,0%,4.55%,-9.1%,16.4%
CCOC(=O)/C=C\SCCC(=O)O,10.1%,11.1%,15.8%,25.9%,27.1%,41.9%
C/C=C/C(=O)Nc1cc(C(F)(F)F)ccc1Cl,26.6%,-2.3%,-44.5%,10.8%,1.4%,9.15%
O=c1[nH]nc(Cc2ccc(Cl)cc2)n1CCO,8.2%,5.95%,19.6%,3.75%,5.85%,-21.1%
O=C1NC(c2ccccc2Cl)Nc2ccccc21 (configuration not stated),-1.1%,4.1%,5.65%,-32.1%,5.45%,-27.1%
CCOC(=O)NC(NC(=O)OCC)c1ccc(OC)cc1,-7.7%,-1.95%,1.75%,42.7%,-6.55%,-10.1%
O=C1CCCC2C(O)CCC[C@H]12 (some centres not stated),-9%,-2.9%,-21.8%,1%,-7.7%,-1.9%
CCOC(=O)C1=NN(c2ccccc2)C(=O)/C1=C\N1C(=S)NC(=O)/C1=C\c1cccc([N+](=O)[O-])c1,11.2%,-11.6%,1.25%,31.3%,-4.8%,-4.8%
Cc1nc(N)c2c(ncn2C2OC(CO)C(O)C2O)n1 (configuration not stated),9.35%,1.85%,-5.3%,-8.8%,-9.15%,14.6%
COc1ccccc1-c1cc(=O)c2cc(C)cnc2[nH]1,5.6%,5.5%,-0.5%,-30.9%,4.65%,13.9%
